{"source": "PubChem BioAssay AID2315", "about": "(National Center for Advancing Translational Sciences (NCATS), 2010)", "note": "Hit rate of the full screen: of about 290,000 compounds, about 27,000 (9.3%) were called active. What follows is part of a selection rich in actives, with near analogues and random picks from the rest. Unmarked numbers belong to inactive results. No stated cut-off is given here; in the data, active means inhibition mostly above about 28% (no sharp cut-off); inactive means mostly below about 43%."}
{"assay": "A qHTS for Small Molecule Inhibitors of Shiga Toxin; further: 0% is about no effect", "conditions": "Vero cells, Shiga toxin protein synthesis inhibition reporter; at 38.7 µM, active compounds read high"}
{"smiles": "COc1ccc(C2c3[nH]c4ccccc4c3C[C@H]3C(=O)N(CC(C)C)CC(=O)N23)c(OC)c1", "note": "(stereo partly specified)", "inhibition": "-6.17%"}
{"smiles": "Cc1cc(/C=C2/C(=N)N3C(=NC2=O)SN=C3S(C)(=O)=O)c(C)n1-c1ccccc1", "inhibition": "98% (active)"}
{"smiles": "CCOc1ccc(C(=O)Nc2cc(OC)ccc2OC)cc1", "inhibition": "25.5%"}
{"smiles": "CCCNC(=O)c1cnc(-c2ccccc2)nc1-c1ccccc1", "inhibition": "-8.32%"}
{"smiles": "O=C(CSc1nc2ccccc2s1)Nc1ccc(C(=O)O)cc1", "inhibition": "-1.35%"}
{"smiles": "CC1CCCCC1NC(=O)/C(C#N)=C/C=C/c1ccccc1[N+](=O)[O-]", "note": "(stereo unspecified)", "inhibition": "52.2% (active)"}
{"smiles": "CCn1cc(/C=C(\\NC(=O)c2ccc(C)cc2)C(=O)NCCN2CCOCC2)c2ccccc21", "inhibition": "1.24%"}
{"smiles": "O=C(CSc1nnc2c(n1)[nH]c1ccccc12)NC1CCCCC1", "inhibition": "-11%"}
{"smiles": "COc1cc(/C=N/NC(=O)c2ccc(N3CCCC3=O)cc2)ccc1O", "inhibition": "56.5% (active)"}
{"smiles": "COc1ccccc1N(CC(=O)N/N=C(\\C)c1ccccc1O)S(=O)(=O)c1ccc(C)cc1", "inhibition": "-3.24%"}
{"smiles": "COc1ccccc1N1CC(C(=O)Nc2nnc(SCC(=O)NCC3CCCO3)s2)CC1=O", "note": "(stereo unspecified)", "inhibition": "-8.54%"}
{"smiles": "C/C(=N/NC(=O)c1cc(Cl)ccc1O)C12CC3CC(CC(C3)C1)C2", "inhibition": "25.6%"}
{"smiles": "COc1ccc(C(=O)CCC(=O)Nc2ccc(Cl)cc2)cc1", "inhibition": "-6.22%"}
{"smiles": "O=C(Nc1cccc(O)c1)c1ccc(C(=O)c2ccccc2)o1", "inhibition": "88% (active)"}
{"smiles": "COc1cc(C2/C(=C(\\O)c3ccc4c(c3)CC(C)O4)C(=O)C(=O)N2c2nnc(C)s2)cc(OC)c1OC", "note": "(stereo unspecified)", "inhibition": "-6.77%"}
{"smiles": "Cc1cccn2cc(-c3cccc(S(=O)(=O)N4CCCCC4)c3)nc12", "inhibition": "15.3%"}
{"smiles": "O=C(NCc1ccccc1)C1CCN(C(=O)Cc2ccccc2)CC1", "inhibition": "-23.8%"}
{"smiles": "O=C(c1cc(COc2ccc(F)c(F)c2)on1)N1CCOCC1", "inhibition": "90.7% (active)"}
{"smiles": "Cc1ccccc1N1CC(C(=O)Nc2ccc3c(c2)OCO3)CC1=O", "note": "(stereo unspecified)", "inhibition": "21.6%"}
{"smiles": "CC(=O)N1CCOc2ccc(S(=O)(=O)N3CCC(C(=O)Nc4ccccc4F)CC3)cc21", "inhibition": "-3.81%"}
{"smiles": "CSc1ncc(Cl)c(C(=O)Nc2cc(C)ccc2C)n1", "inhibition": "-0.876%"}
{"smiles": "CCOC(=O)/C(C#N)=C/c1ccc(OCC(=O)Nc2ccccc2)c(OC)c1", "inhibition": "70.9% (active)"}
{"smiles": "O=C(CCCOc1ccc(Cl)cc1Cl)NNC(=O)C1CCC1", "inhibition": "27.9%"}
{"smiles": "Cc1ccc(S(=O)(=O)N2CCC(C)CC2)cc1C(=O)NCc1ccccn1", "inhibition": "5.07%"}
{"smiles": "OCCC1CN(Cc2cnc(-c3ccccc3)s2)CCN1CCc1ccccc1", "note": "(stereo unspecified)", "inhibition": "-10.1%"}
{"smiles": "CCC1=Nc2cc(C(=O)NCCN3CCCC3)ccc2Sc2ccc(C)cc21", "inhibition": "-6.55%"}
{"smiles": "Cn1c(=O)c2c(nc(Br)n2CCSc2nc3ccccc3o2)n(C)c1=O", "inhibition": "-12.2%"}
{"smiles": "O=C(Nc1ncc([N+](=O)[O-])s1)C1COc2ccccc2O1", "note": "(stereo unspecified)", "inhibition": "93.4% (active)"}
{"smiles": "Cc1cc(NC(=O)COc2ccc(Cl)cc2Cl)n(CCC#N)n1", "inhibition": "87.8%"}
{"smiles": "COc1ccc(N=Nc2c(-c3ccc(OC)cc3)[nH]oc2=O)cc1", "inhibition": "-1.4%"}
{"smiles": "CC(=O)O[C@H]1c2ccccc2-c2ccccc2[C@@H]1OC(C)=O", "inhibition": "-4.45%"}
{"smiles": "CCN(CC)c1ccc(C(=O)NNC(=O)CCc2nc3ccccc3c(=O)[nH]2)cc1", "inhibition": "10.9%"}
{"smiles": "Cc1c(S(=O)(=O)N2CC(C)CC(C)C2)c(=O)n(C)c(=O)n1C", "note": "(stereo unspecified)", "inhibition": "-33.2%"}
{"smiles": "CCOC(=O)C1(Cc2ccccc2C(F)(F)F)CCN(C(=O)c2cc(C)n(C)n2)CC1", "inhibition": "109% (active)"}
{"smiles": "O=c1oc2cc(O)ccc2cc1-c1ccc(F)cc1", "inhibition": "70% (active)"}
{"smiles": "CCOc1ccc(N2CC(C(=O)NCc3ccccn3)CC2=O)cc1", "note": "(stereo unspecified)", "inhibition": "-7.37%"}
{"smiles": "Cc1cc(C)c2c(Cn3ccnc3)cc(=O)oc2c1", "inhibition": "-6.18%"}
{"smiles": "O=C(Cc1cccs1)N1CCCC(c2nc(-c3ccc(S(=O)(=O)N4CCCC4)cc3)no2)C1", "note": "(stereo unspecified)", "inhibition": "-10.3%"}
{"smiles": "Cc1cc(C(=O)COC(=O)C2CC2)c(C)n1-c1ccc(F)cc1", "inhibition": "52.6% (active)"}
{"smiles": "CC(=O)Nc1ccc(S(=O)(=O)N(C)CC(=O)NCCC2=CCCCC2)cc1", "inhibition": "-23.7%"}
{"smiles": "COc1cccc2cc(/C(C)=N/NC(=O)c3ccco3)oc12", "inhibition": "32.4%"}
{"smiles": "Cc1cccn2c(=O)c3cc(C(=O)NCCN4CCOCC4)c(=N)n(Cc4cccnc4)c3nc12", "inhibition": "-22.4%"}
{"smiles": "Cc1ccccc1NC(=O)CSc1nc2ccc(Nc3nc(N4CCOCC4)nc(N4CCOCC4)n3)cc2s1", "inhibition": "23.8%"}
{"smiles": "Cc1cc(C)c2nc(-c3ccco3)cc(C(=O)O)c2c1", "inhibition": "-7.1%"}
{"smiles": "COc1ccc(N(CC(=O)Nc2cccc3ccccc23)S(C)(=O)=O)c(OC)c1", "inhibition": "-3.17%"}
{"smiles": "O=S(=O)(NC1CCCCC1N1CCN(c2ccccc2F)CC1)c1ccccc1", "note": "(stereo unspecified)", "inhibition": "-13.8%"}
{"smiles": "COc1ccc(-c2noc(CSc3ccc(C)cc3)n2)cc1", "inhibition": "14.3%"}
{"smiles": "Cn1c(=O)[nH]c(=O)c2c1[nH]c(=S)n2Cc1ccccc1", "inhibition": "-6.6%"}
{"smiles": "COc1ccc(N2CC(C(=O)N[C@@H](C)C(=O)N3CCCCC3)CC2=O)cc1", "note": "(stereo partly specified)", "inhibition": "-4.4%"}
{"smiles": "CC1CN(C(=S)Nc2ccc(Br)cc2Cl)CC(C)O1", "note": "(stereo unspecified)", "inhibition": "-7.71%"}
{"smiles": "CC(=O)c1ccc2c(c1)OCCOCCOc1ccc(C(C)=O)cc1OCCOCCO2", "inhibition": "-5.3%"}
{"smiles": "CCOC(=O)C1CCN(Cc2c(C(=O)N3CCOCC3)nc3c(C)cccn23)CC1", "inhibition": "-32.7%"}
{"smiles": "CC(C)(C)NC(=O)c1cc(NC(=O)c2ccco2)cc(NC(=O)c2ccco2)c1", "inhibition": "24.3%"}
{"smiles": "COc1ccc(C2CC(c3cccs3)=NN2c2ccc(F)cc2)cc1OC", "note": "(stereo unspecified)", "inhibition": "26.5%"}
{"smiles": "Cc1noc(C)c1-c1ccc2ncnc(NCc3ccc4[nH]ccc4c3)c2c1", "inhibition": "70.1% (active)"}
{"smiles": "CCC(C)NC(=O)c1c(N)n(/N=C/c2cccs2)c2nc3ccccc3nc12", "note": "(stereo unspecified)", "inhibition": "107% (active)"}
{"smiles": "CCN(CC)CCCNC(=O)c1c(O)c2cc(F)cc3c2n(c1=O)C(C)CC3", "note": "(stereo unspecified)", "inhibition": "2.56%"}
{"smiles": "CCOC(=O)C1CCN(C(=O)COc2cc(C)c(Br)c(C)c2)CC1", "inhibition": "2.84%"}
{"smiles": "COC(=O)c1ccc(Nc2ncnc3sccc23)cc1", "inhibition": "42% (active)"}
{"smiles": "Cc1cc2c(cc1S(=O)(=O)NCc1ccc(Cl)cc1)OCC(=O)N2", "inhibition": "-2.9%"}
{"smiles": "CC(C)(C)Nc1c(N)c(=O)oc2ccccc12", "inhibition": "10.6%"}
